# Many of the other results were omitted from the sample, so hits are more common in it than they were.
# ST2 inh – blocks human ST2 binding to IL-33 | inhibition, % for hits at 17 µM | Q01638 | AlphaLISA ST2-Fc/biotin-IL-33 interaction, 1 h | AID 1259354 | 78,000 tested, 2.3% active; in the data active = inhibition above about 30%
# Target sequence (Q01638 whole entry, looked up): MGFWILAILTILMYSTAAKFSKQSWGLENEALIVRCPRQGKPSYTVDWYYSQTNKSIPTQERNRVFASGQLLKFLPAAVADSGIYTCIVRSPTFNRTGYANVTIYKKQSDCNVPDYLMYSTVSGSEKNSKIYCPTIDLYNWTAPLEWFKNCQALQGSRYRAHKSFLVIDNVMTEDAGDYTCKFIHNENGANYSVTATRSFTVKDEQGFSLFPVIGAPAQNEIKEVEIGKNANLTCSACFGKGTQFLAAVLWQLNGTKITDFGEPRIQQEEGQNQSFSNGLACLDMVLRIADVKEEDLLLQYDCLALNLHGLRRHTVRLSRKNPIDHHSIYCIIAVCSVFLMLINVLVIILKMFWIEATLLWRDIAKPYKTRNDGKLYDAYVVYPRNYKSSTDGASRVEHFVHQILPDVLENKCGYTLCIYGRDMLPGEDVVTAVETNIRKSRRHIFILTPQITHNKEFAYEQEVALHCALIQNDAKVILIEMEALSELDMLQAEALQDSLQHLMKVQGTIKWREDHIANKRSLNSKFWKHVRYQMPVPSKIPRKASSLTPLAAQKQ
# The depositor's hits bear a star; i = inactive.
SMILES,ST2 inh
O=C(c1cc(F)c(F)cc1F)N1CCOc2ccc(CN3CCc4sccc4C3)cc2C1,i
Cc1cc(Br)c2c(c1)=C(c1sc(Nc3ccccc3Cl)nc1O)C(=O)N=2,i
CCOC(=O)c1sc(=Nc2ccccc2)n(Cc2ccccc2)c1C,i
COc1ccc(Cn2nc(C(=O)NC3CCCC3)c3c2CCN(Cc2ccc4c(c2)CCO4)C3)cc1,i
Cc1cc(C(=O)N2C[C@@H]3CC[C@H]2C3)c2cc(F)ccc2n1,i
Cc1ccc(NC(=O)c2cccc([N+](=O)[O-])c2)cc1C,i
CCCCNC(=O)CN1C(=O)/C(=C\c2ccc(Cl)cc2)Sc2ccccc21,i
C/C(=C\C(=O)c1ccc(Cl)cc1)Nc1ccccc1O,30%*
O=[N+]([O-])c1nn(-c2ccccc2)[n+]([O-])c1N1CCCCCC1,i
Cc1nnc(SCC(=O)N(C)CCC2CCCCO2)s1 (stereo not drawn),i
N#C/C(=C\c1ccccc1)c1nc(-c2ccccc2)cs1,65%*
Cc1nc(-c2c(C)[nH]c3ccccc23)cs1,36%*
CC(C)Cn1cc(C(=O)N2CCN(c3ccc(Cl)cc3)CC2)c2c3ccccc3n(C)c2c1=O,i
COc1ccc2nc3oc(C(=O)Nc4cc(Cl)ccc4OC)cc3cc2c1,i
CCOC(=O)c1c(NC(=O)COc2cccc(Br)c2)sc(C(C)=O)c1C,i
Nc1nonc1-c1noc(COc2ccc(Cl)cc2)n1,i
CN(C)c1ccc(CNc2ccc3c(c2)ncn3C(C)(C)C)cc1,33%*
CC(=O)c1[nH]c(C)c(C(=O)N2CC[C@@H](c3sccc3C)[C@H](O)C2)c1C,i
COc1ccc(O)c(C=Nc2c(C)n(C)n(-c3ccccc3)c2=O)c1,i
Cc1nn(-c2ccccc2)c2sc(C(=O)NCCCO)cc12,i
Oc1oc(-c2ccccc2)nc1C=Nc1cccc(F)c1,i
N#Cc1c(-c2ccccc2)c(C#N)c2nc3ccccc3n2c1N,32%*
COc1ccccc1/C=C/C1=NC(=C\c2ccc(Cl)c(Cl)c2)/C(=O)O1,i
O=C(c1coc(COc2ccccc2)n1)N1CCN(c2ccccc2)C(=O)C1,i
CC1CC(=O)C2=C(C1)OC(N)=C(C#N)C2c1ccc(F)c(Br)c1 (stereo not drawn),i
SMILES,ST2 inh
O=C(Nc1c(C(=O)Nc2cccc(F)c2)oc2ccccc12)c1ccccc1,i
Cc1cc(C(C)(C)C)cc(C)c1NS(C)(=O)=O,i
O=C1NC[C@@H](CCC(=O)N2CCOCC2)N2C[C@@H](NC(=S)NCc3ccco3)C[C@@H]12,i
O=C(Nc1ccc(N2CCOCC2)cc1)c1cccc([N+](=O)[O-])c1,30%*
O=C(NCC1CCCN(Cc2ccco2)C1)C(=O)N1CCCCCC1 (stereo not drawn),i
COc1ccc(C2C3=C(CCCC3=O)Nc3nc(SC)[nH]c(=O)c32)cc1 (stereo not drawn),i
Cc1c(C#N)c2ccccc2n1CC(=O)NCC1CCCO1 (stereo not drawn),i
CSc1ccc(C(Nc2ccccn2)c2ccc3cccnc3c2O)cc1 (stereo not drawn),33%*
CCCOc1ccc(C(=O)Nc2cc(Cl)ccc2Cl)cc1,i
COc1ccc(Cl)cc1/C=C1\C(=O)Nc2ccc(Br)cc21,35%*
Cc1ccc(C(C)C)c(OCC(=O)O)c1,i
O=C(O)c1ccc(NC2=CC(=NS(=O)(=O)c3ccc(Cl)cc3)c3ccccc3C2=O)cc1,48%*
N#Cc1ccccc1COc1ccc(/C=C2\SC(N)=NC2=O)cc1,i
NNc1nnc2c(n1)[nH]c1ccccc12,31%*
CCn1nc(C)c(CN2CC(=O)N(C3CCCCC3)CC(OCc3ccncc3)C2)c1C (stereo not drawn),i
O=c1/c(=C/c2ccncc2)sc2n1CN(c1ccc3c(c1)OCO3)CN=2,i
CN(CCCNC(=O)c1cc2cc3ccc(Cl)cc3nc2o1)Cc1ccccc1,i
O=C(c1ccccc1-c1nn[nH]n1)N1CCOC(Cc2cccc(F)c2)C1 (stereo not drawn),i
CCCc1nc2nc[nH]n2c(=O)c1NC(=O)NCc1ccccc1,i
Cc1ccccc1NC(=O)c1ccc(C(=O)Nc2ccccc2C)cc1,i
O=C(c1cnc(N2CCN(c3ccccn3)CC2)c2ccccc12)N1CCN(c2ccccn2)CC1,i
COc1ccc(NC(=S)N[C@H]2C[C@H]3C(=O)NC[C@@H](CCC(=O)NC4CC4)N3C2)cc1,i
O=C(O)CCCc1c[nH]c2ccccc12,i
O=C(Nc1cccc(F)c1)c1ccccc1C(=O)c1ncc[nH]1,i
Cc1c(NCc2cc(Br)ccc2O)c(=O)n(-c2ccccc2)n1C,i
SMILES,ST2 inh
Cc1ccc(-c2nc3cnccn3c2Nc2ccc3c(c2)OCO3)o1,i
NC(=O)C1CCCN(CCn2ccnc2-c2ccncc2)C1 (stereo not drawn),i
Cc1c(Cl)cccc1NC(=O)NCC1(O)CCCNCC1 (stereo not drawn),i
COc1cccc(-c2nnnn2[C@H]2CO[C@H]3[C@@H]2OC[C@@H]3NC(=O)C2CC2)c1,i
CC(=O)c1ccc(NC2=C(N3CCCCC3)C(=O)c3ccccc3C2=O)cc1,59%*
COc1ccccc1C(CC(=O)O)c1ccc2c(c1)OCO2 (stereo not drawn),i
O=C(CN1N=NC2C(=O)N(c3ccc(Cl)cc3)C(=O)C21)Nc1ccc(Br)cc1 (stereo not drawn),i
Cc1ccc(C)c(C2=C/C(=C3/c4ccccc4-c4ncccc43)C(=O)O2)c1,43%*
O=C(Cn1c(-c2cncs2)nc2ccccc21)Nc1ccccc1,i
COc1ccc(C(=O)c2oc3ccccc3c2NC(=O)c2ccco2)cc1,31%*
CC(C)(C)c1ccc(OCC(O)CN2CCCC2)cc1 (stereo not drawn),i
Cc1ccc(C(=O)N2CCCN(C(=O)c3ccc(C)cc3)CC2)cc1,i
Cc1ccc(S(=O)(=O)N2CCCCC2)cc1,i
Cc1cnc(N2CCC(Oc3cccnc3)CC2)nc1-c1cnn(C)c1,i
Cc1ccc2[nH]c(CNC(C)c3cnn(-c4cccc(F)c4)c3C)c(C)c2c1 (stereo not drawn),32%*
CC(C)=C1C2C=CC1[C@@H]1C(=O)N(c3ccc(F)cc3)C(=O)[C@H]21,i
CCOC(=O)C1C(=O)C=C(c2cccs2)CC1c1ccccc1OCC (stereo not drawn),i
OCC#Cc1csc(CN2CCN(c3ncc(Cl)cn3)CC2)c1,i
CCOc1ccc(Br)cc1/C=C1\NC(=O)N(Cc2ccc(Cl)cc2)C1=O,i
COc1ccc(NC2=CC(=NS(=O)(=O)c3cc(C)ccc3C)c3ccccc3C2=O)cc1,95%*
CC(=O)N(CN1C(=O)c2ccc(Br)cc2C1=O)c1cccc(C(=O)O)c1,45%*
c1ccc(OCCCn2ccnc2)cc1,i
CCN1CCN(C(=O)c2ccc(N3CCC(N4CCOc5ccc(Cl)cc5C4)CC3)cc2)CC1,i
COc1cc([N+](=O)[O-])ccc1N1CCCC1,38%*
CC1CCCN(C(=O)CSc2cc(=O)n(C)c3ccccc23)C1 (stereo not drawn),i
SMILES,ST2 inh
CCCCN(CC)CCCNC(=O)c1cc2cc3ccc(OC)cc3nc2o1,i
CC1=C(C(=O)Nc2cccnc2)C(c2cccs2)n2nc(SCc3ccccc3F)nc2N1 (stereo not drawn),i
Cc1cnc2c(C(=O)NC(Cn3ccnc3)C(C)C)cnn2c1 (stereo not drawn),i
Cc1oc(-c2ccc(Cl)cc2)nc1CN1CCC(C(=O)NC2CCCC(C)C2C)CC1 (stereo not drawn),i
O=[N+]([O-])c1ccc(N2CCOCC2)cc1NCc1ccco1,i
COc1ccc(/C=c2\sc3n(c2=O)CN(c2ccc(C(C)=O)cc2)CN=3)cc1,i
O=C1c2ccccc2C(=O)C1c1ccccn1,i
Cc1cccnc1NC(=O)COc1ccc(C(C)C)cc1,i
